aSyn rescue: qHTS of alpha-syn Inhibitors | 370,000 compounds, 0.14% hits | AID 652106, 2013 | Potency, µM (series often up to 46.1 µM), inactives show at the highest dose growth rescue (activation), most hits filed as activators | Yeast expressing alpha-synuclein, growth rescue, BacTiter-Glo, 24 h; further: % of control where 0% means no effect; nearly all actives have a fitted effect of over 65% in size
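Rescue of yeast growth: cells expressing toxic alpha-synuclein, induced in galactose at OD600 0.02, incubated with compound 24 h at 30 C. ATP luminescence quantified growth; inhibitors of toxicity appear as activators.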
Abeta yeast res: qHTS for compounds that reverse cellular toxicity of Amyloid beta (A-beta) peptide in yeast: Primary Screen; yeast expressing A-beta42, growth rescue, OD600, 48 h; response scale: 0% DMSO, 100% iron-clioquinol control; Potency, µM (series often up to 46.1 µM), actives largely listed as activators; 410,000 compounds, 0.063% hits; AID 1347071, 2019; further: nearly all actives have a fitted effect of over 55% in size
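Growth rescue measured by 600 nm absorbance after 48 h yeast culture at 30 C with compound. Values normalized between DMSO and an equimolar ferric chloride plus clioquinol control.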
FUS suppressor: qHTS for Suppressors of FUS Proteinopathy: Primary screen using FUS-linked yeast assay; 390,000 compounds, 0.24% hits; AID 1347120, 2019; Potency, µM (highest dose often 76.6 µM), usual class: activators; S. cerevisiae FUS-expressing, growth rescue, OD600, 24 h;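 further: plate controls were DMSO vehicle for no effect and reference control for full effect; nearly all actives have a fitted effect of over 55% in size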
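Restored growth of FUS-toxic S. cerevisiae, read as 600 nm absorbance after 24 h at 30C in galactose medium (starting OD 0.005). Controls CP55940 and DMSO.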
TDP43 rescue: qHTS of TDP-43 Inhibitors. 410,000 compounds, 1.8% hits. TDP-43 expressing yeast growth rescue, BacTiter-Glo, 24 h. Potency, µM (doses to about 46.1 µM), without a hit: at the highest dose growth rescue (activation), most hits filed as activators; further: % of control where 0% means no effect; nearly all actives have a fitted effect of over 50% in size
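Yeast expressing TDP-43 (pregrown in raffinose, seeded at OD600=0.02 in galactose medium) exposed to compounds 24 hr at 30 deg C. Growth read by BacTiter-Glo luminescence; rescue of toxicity appears as increased signal.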
Numbers without * were called inactive; i = inactive; ? = inconclusive; . = no result shown. Compounds with a hit are over-represented: about 2.1% of the library has one in this group of screens. The call rests on the fitted dose curve; in most records, active means well fitted curve in the direction sought with a large enough effect; inconclusive means small, poorly fitted or top-dose-only effect, or another doubt; inactive means no such curve, though single readings can be large; an effect the other way counts as inactive or inconclusive. Potency means the concentration at half of the fitted maximal effect.

SMILES	aSyn rescue	Abeta yeast res	FUS suppressor	TDP43 rescue
COc1ccccc1-c1nnc(-c2ccc(C)cc2)o1	-6.4%	i	i	-13.8%
COc1ccc(S[C@]2(C(=O)NCC(C)C)CC(=O)N[C@@H]2c2ccc(OC)cc2)cc1	.	.	i	.
COC(=O)CNC(=O)CNC1(C(=O)NCCc2c[nH]c3ccccc23)CCCCC1	.	.	i	.
C[C@@H](NC(=O)c1[nH]cnc1C(=O)Nc1ccccc1)c1ccccc1	-7.0%	i	i	22.4µM*
CCCCCc1ccc(NC(=O)O[C@@H]2CC[C@@]34CCCN3C(=O)CCC[C@H]4C2)cc1	.	.	22.4µM*	.
O=[N+]([O-])c1ccc(-c2nc(-c3cccs3)c(-c3cccs3)[nH]2)cc1	-11.6%	i	i	3.16µM*
COc1cccc(C(=O)NNC(=O)c2ccc3ccccc3c2)c1	-11.7%	i	i	-14.8%
CCCC1CC(C)(c2csc(Nc3ccc(OCC)cc3)n2)OC1=O (stereo unspecified)	18.8%	i	i	17.8µM*
COc1ccc(/C=C/c2c([N+](=O)[O-])c(=O)n(C)c(=O)n2C)cc1OC	-8.6%	i	i	-14.3%
COc1ccc(C(=O)/C=C2/C(=O)Nc3ccccc32)c(OC)c1	-0.5%	i	i	11.2µM*
O=C(CS(=O)(=O)c1cccc2nsnc12)N1CCN(c2ccccc2F)CC1	.	i	i	6.4%
COc1cc(-c2nnc(SCc3c(F)cccc3Cl)o2)cc(OC)c1OC	0.6%	i	i	?
Cc1nn(-c2ccccc2)c(OC(=O)c2cccs2)c1S(=O)(=O)c1ccc([N+](=O)[O-])cc1	-2.2%	i	39.8µM*	-31.5%
CCOC(=O)CC[C@H]1CC[C@]2(CCCN(S(=O)(=O)C3CCCCC3)C2)O1	.	.	i	.
COc1ccc(NC(=O)CSc2c3c(nc4ccc(Cl)cc24)CCCC3)cc1Cl	.	i	i	11.2µM*
COC(=O)[C@]12C[C@H](CC(=O)NCCc3ccccc3OC)C(=O)N(Cc3cccc4ccccc34)C1=C[C@H](C(C)(C)C)O[C@@H]2C	.	.	14.1µM*	.
COC(=O)[C@H](C)NC(=O)[C@H](CC(C)C)NC(=O)OC(C)(C)C	.	.	i	.
Cc1nn(-c2ccccc2)c(Cl)c1CN(C(=O)CCl)c1cccc2ccccc12	9.4%	i	i	17.8µM*
CCOc1ccc(/C=C2\SC(=S)N(CCC(=O)N(CCO)c3ccccc3)C2=O)cc1	4.2%	i	i	6.5%
COc1ccc(NCC(O)COc2ccc(C(C)(C)C)cc2)cc1 (stereo unspecified)	24.2%	?	i	15.8µM*
CCCCCCC(=O)n1ccc2ccc(-c3ccc4ccn(Cc5ccc(OC)cc5)c4c3)cc21	.	.	i	.
Fc1ccccc1NC(=S)Nc1ccc(Br)cc1	-41.3%	i	i	12.6µM*
O=CNc1cc(-c2ccccc2Oc2ccccc2)cn2c(-c3ccc(F)cc3)cnc12	19.6%	i	?	15.8µM*
CN(C)c1ccc(/C=C/c2sc3ccccc3[n+]2CCCCI)cc1	-49.2%	.	.	.
O=C(C(=Cc1ccc(F)cc1)C(=O)c1ccccc1)c1ccccc1	?	i	i	3.55µM*
c1ccc(-c2noc(CSc3nnnn3C3CCCCC3)n2)cc1	3.0%	i	i	12.6µM*
O=C(c1c(F)c(F)c(F)c(F)c1F)N1CCN(c2cccc(C(F)(F)F)c2)CC1	4.7%	i	i	15.8µM*
O=C(Nc1ccc2c(c1)N(C1CCCC1)C(=O)c1ccccc1S2)c1cccc(F)c1	.	i	i	7.9%
c1ccc2c(c1)N=C(N1CCN(Cc3ccc4c(c3)OCO4)CC1)c1ccccc1S2	.	.	i	.
N#Cc1nc(COc2cccc(Cl)c2)oc1N1CCCC1	7.5%	i	i	14.1µM*

Source: PubChem BioAssay (National Center for Advancing Translational Sciences (NCATS))
